Source: PubChem BioAssay (EPA / NIEHS)
Inconclusive results are not listed. Active and inactive are the calls of the source. The calls were made as follows: active = hit-call score of the fitted dose curve at least 0.9, where 1 is the maximum; inconclusive = response in the unintended direction; inactive = score below 0.9.

What follows are compounds tested on Cytochrome P450 3A4 (Homo sapiens) (UniProt P08684) (assay: CLD_CYP3A4_24hr: CellzDirect (CLD) Gene Expression Assay for xenobiotic metabolism (CYP3A4) at 24 hours (AID 2283689)).
Chain of Cytochrome P450 3A4 (Homo sapiens) (P08684 whole entry, looked up): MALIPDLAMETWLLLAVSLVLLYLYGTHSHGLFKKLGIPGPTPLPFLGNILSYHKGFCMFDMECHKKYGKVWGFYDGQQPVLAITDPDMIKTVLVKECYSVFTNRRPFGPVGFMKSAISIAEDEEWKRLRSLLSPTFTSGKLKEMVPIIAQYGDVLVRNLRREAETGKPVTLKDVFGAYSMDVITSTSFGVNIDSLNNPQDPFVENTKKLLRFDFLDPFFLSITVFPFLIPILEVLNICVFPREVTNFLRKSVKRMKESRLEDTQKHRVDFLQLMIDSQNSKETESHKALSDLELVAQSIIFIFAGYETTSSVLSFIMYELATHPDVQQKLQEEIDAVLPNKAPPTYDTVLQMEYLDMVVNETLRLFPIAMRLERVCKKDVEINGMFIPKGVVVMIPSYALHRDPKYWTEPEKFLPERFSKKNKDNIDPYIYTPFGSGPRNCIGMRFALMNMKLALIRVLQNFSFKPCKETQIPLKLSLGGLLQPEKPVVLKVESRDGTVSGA
Method: CLD_24hr is a cell-based, multiplexed-readout assay that uses hepatocyte, a human liver primary cell, with measurements taken at 24 hours after chemical dosing in a 96-well plate.CLD_CYP3A4_24hr is one of 16 assay component(s) measured or calculated from the CLD_24hr assay. It is designed to make measurements of mRNA induction, a form of inducible reporter, as detected with chemiluminescence signals by Quantitative Nuclease Protection Assay (qNPA) technology.Data from the assay component CLD_CYP3A4_24hr was analyzed at the endpoint, CLD_CYP3A4_24hr, in the positive analysis fitting direction relative to DMSO as the negative control and baseline of activity. Using a type of inducible reporter, gain-of-signal activity can be used to understand changes in the reporter gene as they relate to the gene CYP3A4. Furthermore, this assay endpoint can be referred to as a primary readout. To generalize the intended target to other relatable targets, this assay endpoint is annotated to the cyp intended target family, where subfamily is xenobiotic metabolism.
Human hepatocyte cultures were treated daily for two consecutive days with fresh dosing solutions containing appropriate concentrations of the 320 ToxCast chemicals (chemical identities were blinded to CellzDirect and other ToxCast collaborators), vehicle control (0.2% DMSO), and positive control inducers as summarized in Table 1. Due to the large number of treatment groups and chemicals examined, the ToxCast chemicals were divided into two groups (spanning two independent cultures of hepatocytes from separate donor preparations (Hu778: ToxCast plates 1 and 2; Hu776: ToxCast plates 3 and 4). Each preparation of human hepatocyte cultures was treated with respective vehicle control, medium only control, set of six positive controls/reference chemicals for the five hepatic receptor pathways, and a subset of eight of the ToxCast chemicals (indoxacarb, pyrithiobac-sodium, norflurazon, cyhalofop-butyl, methomyl, thiram, acetochlor, and propiconazole). These replicate data, coupled with internal replicates designed within the blinded ToxCast chemical library, provided additional data to evaluate interindividual differences between hepatocyte preparations and their potential impact on chemical profiles.Cell morphology and integrity were evaluated using phase-contrast microscopy as an indicator of hepatocyte cell health (Tyson & Green, 1987). Cultures for each treatment group (i.e., media, vehicle [0.2% DMSO], positive control inducers [multiple concentrations], and the ToxCast chemicals [multiple concentrations]) were observed and cell morphology was assessed relative to vehicle control cultures at each harvest time point (0, 6, 24, or 48 h). […] Images were evaluated at the conclusion of the study to assess changes in cell integrity and account for the effects of chemical exposure on uncharacteristic changes in concentration-dependent gene expression profiles. The results from these determinations of apparent cytotoxicity were annotated (yes/no) alongside the corresponding qNPA data for reference.At the conclusion of each treatment period, hepatocyte cultures (96-well) were washed with 1 volume of HBSS, lysed by addition of 25 ul ArrayPlate lysis buffer (HTG, Tucson, AZ), and 70 ul/well of Denaturation Oil, denatured by incubation at 95C for 10 min, and frozen at approximately -70C until analysis by nuclease protection assay (qNPA) (Roberts et al., 2007). For qNPA analysis, cell lysates were thawed at 50C for approximately 30 min, qNPA probes were added, and samples were incubated at 95C for 10 min to begin the detection process by denaturing the target RNA, dissociating the duplexes and secondary structure hybridization. At the conclusion of the hybridization period, S1 nuclease reagent was added to each sample to digest all nonprotected nucleotides at 50C for 60-90 min. […]

Structure (SMILES)	outcome	AC50
Cc1[nH]c(=O)n(C(C)(C)C)c(=O)c1Cl	inactive	
COC(=O)c1ccccc1CS(=O)(=O)NC(=O)Nc1nc(OC)cc(OC)n1	inactive	
CC(C)(C)C(O)/C(=C\c1ccc(Cl)cc1Cl)n1cncn1 (stereo not drawn)		0.98 µM (active)
O=[N+]([O-])/N=C1\NCCN1Cc1ccc(Cl)nc1	inactive	
O=C(NC(=O)c1c(F)cccc1F)Nc1ccc(OC(F)(F)C(F)OC(F)(F)F)c(Cl)c1 (stereo not drawn)	inactive	
O=[N+]([O-])c1c(Cl)c(Cl)c(Cl)c(Cl)c1Cl	inactive	
COC(=O)c1ccccc1S(=O)(=O)NC(=O)Nc1nc(C)nc(OC)n1	inactive	
O=C(O)C(F)(F)C(F)(F)C(F)(F)C(F)(F)C(F)(F)C(F)(F)C(F)(F)F		20 µM (active)
Oc1ccc(Cl)cc1Cc1ccccc1	inactive	
CCCN(CCOc1c(Cl)cc(Cl)cc1Cl)C(=O)n1ccnc1		0.57 µM (active)
Cc1cc(C)nc(NC(=O)NS(=O)(=O)c2ccccc2C(=O)OC2COC2)n1		20 µM (active)
CC(C)OC(=O)Nc1cccc(Cl)c1		16 µM (active)
N#Cc1c(Cl)c(Cl)c(Cl)c(C#N)c1Cl	inactive	
CCN(CC)C(=O)SCc1ccc(Cl)cc1		20 µM (active)
COP(=S)(OC)Oc1ccc(SC)c(C)c1	inactive	
CCC(C)(NC(=O)c1cc(Cl)c(C)c(Cl)c1)C(=O)CCl (stereo not drawn)		4.49 µM (active)
O=C(O)CCCOc1ccc(Cl)cc1Cl	inactive	
CCOCN(C(=O)CCl)c1c(C)cccc1CC		3 µM (active)
C[C@H]1[C@H](c2ccc(Cl)cc2)SC(=O)N1C(=O)NC1CCCCC1		3.56 µM (active)

Structure (SMILES)	outcome	AC50
CCC(C)(C)C(=O)OC1=C(c2ccc(Cl)cc2Cl)C(=O)OC12CCCCC2		0.0493 µM (active)
CCOc1nc(NC)nc(NC(=O)NS(=O)(=O)c2ccccc2C(=O)OC)n1	inactive	
CC1(C)C(C=C(Cl)Cl)C1C(=O)OC(C#N)c1ccc(F)c(Oc2ccccc2)c1 (stereo not drawn)	inactive	
CCCN(CCC)c1c([N+](=O)[O-])cc(C(F)(F)F)cc1[N+](=O)[O-]		5.68 µM (active)
COC(=O)c1ccccc1S(=O)(=O)NC(=O)N(C)c1nc(C)nc(OC)n1	inactive	
COP(=S)(OC)Oc1ccc([N+](=O)[O-])cc1	inactive	
CCS(=O)(=O)c1cccnc1S(=O)(=O)NC(=O)Nc1nc(OC)cc(OC)n1		20 µM (active)
O=S(=O)(O)C(F)(F)C(F)(F)C(F)(F)C(F)(F)C(F)(F)C(F)(F)C(F)(F)C(F)(F)F	inactive	
CCOC1Oc2ccc(OS(C)(=O)=O)cc2C1(C)C (stereo not drawn)		20 µM (active)
CCc1ccc(C(=O)NN(C(=O)c2cc(C)cc(C)c2)C(C)(C)C)cc1		3.67 µM (active)
O=S1OCC2C(CO1)C1(Cl)C(Cl)=C(Cl)C2(Cl)C1(Cl)Cl (stereo not drawn)		20 µM (active)
CNC(=O)Oc1ccccc1OC(C)C		5.41 µM (active)
CNC(=O)Oc1cccc(N=CN(C)C)c1	inactive	
CC1(c2ccc(Oc3ccccc3)cc2)OC(=O)N(Nc2ccccc2)C1=O (stereo not drawn)	inactive	
Clc1ccccc1-c1nnc(-c2ccccc2Cl)nn1		3.97 µM (active)
CC(C)N(C(=O)COc1nnc(C(F)(F)F)s1)c1ccc(F)cc1	inactive	
CNC(=O)/C=C(\C)OP(=O)(OC)OC	inactive	
CCC(C)Nc1c([N+](=O)[O-])cc(C(C)(C)C)cc1[N+](=O)[O-] (stereo not drawn)		3.84 µM (active)
OCCOc1ccccc1	inactive	
